Measurements published in PubChem BioAssay (NCATS).
A number with no mark means an inactive call. Results filed as inconclusive are left out. The source made the active and inactive calls. Unless noted, the call rests on the fitted dose curve.

Experiments:
[1] = target: Glucocorticoid receptor (Homo sapiens) (UniProt P04150); assay: GR-GFP Redistribution (AID 450;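 active means compounds whose dose series gives a full or clear partial fitted curve of increased nuclear translocation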; further: potency means the concentration at half of the fitted maximal effect); settings: U2OS GR-GFP nuclear translocation, laser cytometry, 2 h
[2] = target: Glucocorticoid receptor (Homo sapiens) (UniProt P04150); assay: GR-EFC Redistribution (AID 451); settings: CHO-K1 GR-EFC translocation, beta-gal luminescence, 2 h; further: potency means the concentration at half of the fitted maximal effect
Method in brief: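 CHO-K1 cells expressing nuclear EA and GR-ED fragments of b-gal; compounds titrated up to 46 uM final, 2 h at 37 C. GR nuclear translocation read as complemented b-gal luminescence after 1 h RT detection.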

[3] = target: Mitogen-activated protein kinase 10 (Mus musculus) (UniProt Q61831); assay: JNK3 AlphaScreen Assay (AID 530; active means well fitted curve in either direction with a large enough effect, not every such curve was filed as active;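 further: kinase came from lysate of stimulated human HepG2 cells; signal reports phosphorylation of biotinylated GST-cJun 1-79 at Ser73 with 10 µM ATP; on the % scale 0 is the no-effect control and ±100 the full control effect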); settings: JNK3 lysate, c-Jun phosphorylation; series mostly up to 57.1 µM
Method in brief: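 Activity was read by AlphaScreen after JNK3-containing HepG2 lysate (cytokine pre-activated) phosphorylated biotinylated GST-cJun with 10 uM ATP at room temperature. Phospho-Ser73 cJun antibody with Protein-A acceptor beads provided detection.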

[4] = Stat Signaling Pathway (AID 446; active means well fitted curve in either direction with a large enough effect, not every such curve was filed as active;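 further: ME-180 cervical cancer cells given 40 pM IL-6 alongside compound; SIE-controlled beta-lactamase reporter measured as 460/530 nm FRET emission ratio; on the % scale 0 is the no-effect control and ±100 the full control effect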); settings: ME-180 (cervical carcinoma) SIE beta-lactamase reporter, IL-6 stimulated, 5 h; at 38 µM (top of the series) unless noted
Method in brief: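 Normalization used AC90 stimulation (300 pM IL-6) and AC90 inhibition (125 nM pan-JAK inhibitor at 40 pM IL-6). The underlying signal is SIE-driven beta-lactamase in ME-180 cells after 5 h IL-6 exposure with compound.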

[5] = target: 3',5'-cyclic-AMP phosphodiesterase 4B (Homo sapiens) (UniProt Q07343); assay: qHTS Assay for Inhibitors of PDE-IV (AID 607; active means well fitted activation curve with a large enough effect in the main read-out, with a control signal flat, not every such curve was filed as active; further: % of control where 0% means no effect); settings: HEK293 ACTOne CNG channel cells, membrane potential fluorescence; series mostly up to 22.9 µM
Method in brief: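 HEK293 ACTOne cells with CNG channel (1000/well), endogenous PDE4; membrane potential dye, compounds up to 22.9 uM final. Fluorescence Ex 535/Em 590; RO 20-1724 (100 uM final) as reference.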

Chain of Glucocorticoid receptor (Homo sapiens) (P04150 whole entry, looked up, the tested form may be a part): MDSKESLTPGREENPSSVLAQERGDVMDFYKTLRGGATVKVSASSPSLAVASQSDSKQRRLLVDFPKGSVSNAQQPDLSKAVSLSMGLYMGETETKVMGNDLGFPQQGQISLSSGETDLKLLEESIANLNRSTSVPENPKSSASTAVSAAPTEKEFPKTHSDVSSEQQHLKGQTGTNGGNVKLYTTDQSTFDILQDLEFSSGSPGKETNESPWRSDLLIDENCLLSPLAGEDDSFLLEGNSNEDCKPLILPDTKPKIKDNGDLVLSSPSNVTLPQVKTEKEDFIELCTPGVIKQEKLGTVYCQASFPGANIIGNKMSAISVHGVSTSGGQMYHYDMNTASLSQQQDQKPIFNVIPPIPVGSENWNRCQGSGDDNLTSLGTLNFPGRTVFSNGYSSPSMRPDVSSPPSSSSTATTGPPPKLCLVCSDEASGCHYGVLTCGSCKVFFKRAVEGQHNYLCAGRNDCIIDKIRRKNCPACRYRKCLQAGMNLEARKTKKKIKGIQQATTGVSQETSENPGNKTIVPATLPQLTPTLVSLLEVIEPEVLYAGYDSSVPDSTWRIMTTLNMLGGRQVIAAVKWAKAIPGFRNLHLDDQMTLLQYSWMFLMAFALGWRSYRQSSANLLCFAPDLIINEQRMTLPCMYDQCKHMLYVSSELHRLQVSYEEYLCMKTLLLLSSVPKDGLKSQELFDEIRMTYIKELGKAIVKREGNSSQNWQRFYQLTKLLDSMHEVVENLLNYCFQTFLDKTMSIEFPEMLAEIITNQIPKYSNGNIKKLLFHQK
Chain of 3',5'-cyclic-AMP phosphodiesterase 4B (Homo sapiens) (Q07343 whole entry, looked up): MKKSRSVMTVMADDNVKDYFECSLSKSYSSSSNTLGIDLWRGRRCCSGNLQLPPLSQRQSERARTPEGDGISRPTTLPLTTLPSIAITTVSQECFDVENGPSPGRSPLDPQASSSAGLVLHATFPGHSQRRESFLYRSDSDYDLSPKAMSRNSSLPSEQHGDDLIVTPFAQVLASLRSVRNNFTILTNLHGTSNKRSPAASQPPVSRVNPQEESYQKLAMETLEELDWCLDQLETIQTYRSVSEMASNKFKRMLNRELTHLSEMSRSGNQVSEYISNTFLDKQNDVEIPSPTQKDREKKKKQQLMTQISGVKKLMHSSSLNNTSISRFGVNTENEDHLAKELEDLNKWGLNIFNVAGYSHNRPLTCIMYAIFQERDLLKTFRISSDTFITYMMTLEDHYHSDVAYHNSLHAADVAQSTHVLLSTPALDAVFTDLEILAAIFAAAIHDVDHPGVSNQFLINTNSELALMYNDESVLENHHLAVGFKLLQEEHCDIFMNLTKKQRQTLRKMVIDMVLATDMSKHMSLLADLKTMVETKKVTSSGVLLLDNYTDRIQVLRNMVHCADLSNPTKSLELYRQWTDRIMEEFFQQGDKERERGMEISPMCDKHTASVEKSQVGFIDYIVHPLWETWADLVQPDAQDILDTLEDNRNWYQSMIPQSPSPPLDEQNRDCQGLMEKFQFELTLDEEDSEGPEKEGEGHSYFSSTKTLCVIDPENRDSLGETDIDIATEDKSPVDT

| Compound | Potency [1] | Potency [2] | outcome [3] | activity, negative = inhibition [4] | Potency [5] |
| --- | --- | --- | --- | --- | --- |
| N=C(N)SCCc1cnc[nH]1 | > 46 µM | > 46 µM | inactive | – | – |
| CN1CCN(c2nc3cc(C(F)(F)F)ccc3n3cccc23)CC1 | > 46 µM | > 46 µM | inactive | – | – |
| CN1CCc2cc(Cl)c(O)cc2[C@@H](c2ccccc2)C1 | > 46 µM | > 46 µM | inactive | – | – |
| CC[C@H](NC(=O)c1c(C)c(-c2ccccc2)nc2ccccc12)c1ccccc1 | > 46 µM | > 46 µM | inactive | – | – |
| CC(C)(C)c1cc(/C=C(\C#N)C(N)=S)cc(C(C)(C)C)c1O | > 46 µM | > 46 µM | – | – | – |
| CNCCNS(=O)(=O)c1cccc2cnccc12 | > 46 µM | > 46 µM | – | – | – |
| CN(C)CCCc1cc(C(=O)Nc2ccc(-c3ccncc3)cc2)ccc1O | > 46 µM | > 46 µM | inactive | – | – |
| C[C@H](NC(=O)/C(C#N)=C/c1ccc(O)c(O)c1)c1ccccc1 | > 46 µM | > 46 µM | – | -15.4% | inactive |
| COc1cc2c(CCNC(C)=O)c[nH]c2cc1O | > 46 µM | > 46 µM | inactive | – | – |
| CCCn1c(=O)c2c(ncn2C)n(CCC)c1=O | – | > 46 µM | – | 28.8% | – |
| N[C@@H](CS(=O)O)C(=O)O | > 46 µM | > 46 µM | inactive | – | – |
| CCCCOC(=O)NS(=O)(=O)c1sc(CC(C)C)cc1-c1ccc(Cn2c(CC)nc3c(C)cc(C)nc32)cc1 | > 46 µM | > 46 µM | inactive | – | – |
